# DT40 TDP1 no CPT – qHTS for Inhibitors of human tyrosyl-DNA phosphodiesterase 1 (TDP1): qHTS in cells in absence of CPT. DT40 Tdp1-/- hTDP1 cells, no CPT, ATP luminescence, 48 h. Potency, µM (highest dose often 46.2 µM), inactives show at the highest dose activity change, negative = growth inhibition, most hits filed as inhibitors. actives 15% (n = 420,000). AID 686978, 2013; note: nearly all actives have a fitted effect of over 55% in size
#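 Chicken DT40 Tdp1-/- cells stably complemented with human TDP1 were seeded at 400 cells/well with DMSO in place of 20 nM camptothecin. After compound pinning, cells grew at least 48 hr at 37 °C; viability read by CellTiter-Glo luminescence.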
# ELG1 DNA repair – ELG1-dependent DNA repair inhibition. HEK293T ELG1-luciferase reporter, luminescence, 16 h; DNA damage induced by 5-fluorouridine. Potency, µM (doses to about 46.1 µM), for inactives: at the top dose activity change, negative = inhibition, actives largely listed as inhibitors. actives 2.3% (n = 330,000). AID 504467; note: nearly all actives have a fitted effect of over 55% in size
#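 Overnight (16 hr) co-exposure of 2,000 cells/well to 5-fluorouridine and compound at 37 °C preceded detection. Luciferase was quantified via ONE-Glo luminescence; loss of signal denotes inhibition.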
# ALOX12 inh – ALOX12 (human) lipoxygenase inhibition. P18054. purified 12hLO, xylenol orange hydroperoxide absorbance. Potency, µM (doses to about 108 µM), without a hit: at the highest dose activity change, negative = inhibition, most hits filed as inhibitors. actives 1.1% (n = 580,000). AID 1671190
# Target sequence (P18054 whole entry, looked up): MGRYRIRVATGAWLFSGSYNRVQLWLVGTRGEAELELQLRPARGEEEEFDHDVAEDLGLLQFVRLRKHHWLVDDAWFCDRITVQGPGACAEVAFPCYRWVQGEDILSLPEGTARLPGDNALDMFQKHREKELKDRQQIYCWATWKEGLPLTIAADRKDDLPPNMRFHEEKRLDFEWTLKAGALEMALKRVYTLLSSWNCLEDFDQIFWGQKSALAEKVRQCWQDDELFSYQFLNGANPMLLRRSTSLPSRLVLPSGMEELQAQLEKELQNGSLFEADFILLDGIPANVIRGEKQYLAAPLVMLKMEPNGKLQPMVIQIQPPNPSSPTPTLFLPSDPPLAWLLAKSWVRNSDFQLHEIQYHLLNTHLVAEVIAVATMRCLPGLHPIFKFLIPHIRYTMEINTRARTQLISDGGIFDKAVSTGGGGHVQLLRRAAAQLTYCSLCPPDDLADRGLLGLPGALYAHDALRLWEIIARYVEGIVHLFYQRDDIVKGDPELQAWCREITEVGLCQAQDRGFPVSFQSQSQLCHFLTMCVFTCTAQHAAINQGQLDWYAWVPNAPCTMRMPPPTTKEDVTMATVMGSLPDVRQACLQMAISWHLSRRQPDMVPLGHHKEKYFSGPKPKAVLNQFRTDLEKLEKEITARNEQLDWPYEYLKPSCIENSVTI
#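 Purified human 12hLO (150 nM final) in 25 mM Hepes, 0.01% Triton X-100, pH 7.0 was preincubated 15 min at room temperature with compound. Then 40 uM arachidonic acid was added, 30 min. Hydroperoxide was read by Fe-XO absorbance ratio 573/405 nm.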
# RORgamma inh – ROR gamma (mouse) transcription inhibition; Drosophila S2 Gal4-RORgamma UAS-luciferase reporter, 20 h; actives 5.4% (n = 310,000); P51450; Potency, µM (titrated, usually from 53.6 µM), for the others: top-dose activity change, negative = inhibition, actives largely listed as inhibitors; AID 2551; note: nearly all actives have a fitted effect of over 60% in size
#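 ROR gamma transcriptional activity was tracked as Gal4-UAS luciferase output in stably transfected Drosophila Schneider cells, with compound added 1 hr before 700 uM copper sulfate induction and a 20 hr ambient-temperature incubation.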
# DT40 TDP1 CPT – DT40-hTDP1 cell growth loss with CPT; chicken DT40 Tdp1-/-;hTDP1 cells + 20 nM CPT, ATP luminescence, 48 h; Potency, µM (titrated, usually from 46.2 µM), for the others: top-dose activity change, negative = growth inhibition, actives largely listed as inhibitors; actives 12% (n = 420,000); note: nearly all actives have a fitted effect of over 55% in size
#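 Chicken DT40 Tdp1-/- cells stably complemented with human TDP1 were seeded at 400 cells/well in medium containing 20 nM camptothecin, exposed to pin-transferred compounds, and grown at 37 °C for at least 48 hr. Viability was read as ATP luminescence.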
# VP16 counter – Gal4-VP16 reporter inhibition counter-screen. Potency, µM (doses to about 53.6 µM), without a hit: at the top dose activity, negative = inhibition, hits mostly inhibitors. actives 3.5% (n = 310,000). Drosophila S2 Gal4-VP16 UAS-luciferase, luminescence, 20 h;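 note: Gal4-VP16 expression switched on by copper sulfate through the metallothionein promoter; nearly all actives have a fitted effect of over 50% in size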
# ELG1 FLuc counter – luciferase inhibition in cell-free luciferin readout for ELG1 hits; shares compounds with ELG1 DNA repair; cell-free firefly luciferase luminescence counter-screen, ViewLux; Potency, µM (highest dose often 46.1 µM), for the others: at the top dose activity change, negative = inhibition, actives largely listed as inhibitors; actives 3% (n = 350); AID 624247
# ELG1 Luc conf – confirmation of human ELG1-dependent DNA repair inhibitors. HEK293T ELG1-luciferase levels, luminescence; cells co-treated with 5-fluorouridine. AID 624248. actives 68% (n = 670). Potency, µM (top dose mostly 46.1 µM), for the others: at the top dose activity change, negative = inhibition, hits mostly inhibitors. shares compounds with ELG1 DNA repair; note: nearly all actives have a fitted effect of over 55% in size
# ELG1-Luc MMS – confirmation of human ELG1 repair inhibitors, MMS stimulated. Potency, µM (titrated, usually from 46.1 µM), inactives show at the highest dose activity change, negative = inhibition, hits mostly inhibitors. shares compounds with ELG1 DNA repair. actives 53% (n = 670). HEK293T luciferase-tagged ELG1 level, MMS stimulated; note: nearly all actives have a fitted effect of over 60% in size
# ELG1 5-FU – confirmation of ELG1 repair inhibitors: viability with 5FU | shares compounds with ELG1 DNA repair | cell viability with 5-FU, ELG1-dependent repair | Potency, µM (highest dose often 46.1 µM), for the others: at the top dose activity change, negative = viability loss, most hits filed as cytotoxic | 670 tested, under 10 active | AID 624250;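 note: ELG1-luc HEK293T cells cotreated with 5-fluorouridine at 10 µM final; viability measured 16 h after compound addition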
# ELG1 MMS cell – confirmation of ELG1 repair inhibitors: viability with MMS | Cell viability with MMS, ELG1-dependent DNA repair | Potency, µM (doses to about 46.1 µM), without a hit: at the top dose activity change, negative = viability loss, usual class: cytotoxic | actives 33% (n = 670) | shares compounds with ELG1 DNA repair;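 note: ELG1-luc HEK293T cells co-treated with 10 µM MMS; viability read 16 h after compound addition; nearly all actives have a fitted effect of over 60% in size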
# Cell viab unstim – affects unstimulated cell viability, ELG1 hit counter-screen; Potency, µM (titrated, usually from 45.9 µM), without a hit: top-dose activity change, negative = loss of viability, usual class: cytotoxic; cell viability counter-screen, unstimulated, luminescence; AID 624252; actives 8% (n = 900); shares compounds with ELG1 DNA repair;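 note: compound exposure lasted 16 hours before reading; nearly all actives have a fitted effect of over 55% in size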
# FLuc biochem – inhibits purified firefly luciferase, counter-screen for ELG1 hits; shares compounds with ELG1 DNA repair; purified firefly luciferase, luminescence counter-screen; actives 10% (n = 350); Potency, µM (series often up to 57.5 µM), for inactives: at the highest dose activity, negative = inhibition, usual class: inhibitors
# * = called active by the depositor; ? = inconclusive; / = no result given; [ ] = another dose, or the depositor's remark. Rows were chosen to be rich in hits. Some 15% of all compounds tested hit in one or more screens of this group. Calls come from the whole dose curve; as a rule, active = well fitted curve in the direction sought with a large enough effect; inconclusive = small, poorly fitted or top-dose-only effect, or another doubt; inactive = no such curve, though single readings can be large; an effect the other way counts as inactive or inconclusive. % is set by controls: 0 for no effect and ±100 for the full control effect; potency is the fitted concentration of half-maximal effect.
SMILES,DT40 TDP1 no CPT,ELG1 DNA repair,ALOX12 inh,RORgamma inh,DT40 TDP1 CPT,VP16 counter,ELG1 Luc conf,ELG1-Luc MMS,ELG1 5-FU,ELG1 MMS cell,Cell viab unstim,others
COc1ccc2cc(C[C@@H]3CC[C@@H](CO)O3)ccc2c1,-25%,?,-19%,/,1%,/,/,/,/,/,-2%,
CCc1nc(SCC(N)=O)c2c(=O)n(C)c(=O)n(C)c2n1,-4%,-2%,14%[57.4 µM],-14%,1%,4%,/,/,/,/,/,
O=C(CCN1C(=O)c2ccccc2C1=O)Nc1ccc(-c2nc3ccccc3o2)cc1,-12%,?,-30%,13%,-19%,2%[0.365 µM],/,/,/,/,?,ELG1 FLuc counter=152%;FLuc biochem=?
CCN1CCN(S(=O)(=O)c2cc(OCC(=O)NC3CCCCC3)c(C)cc2Cl)CC1,?,?,0%,7%,23µM*,0%,-16%,3.1µM*,-11%,2.5µM*,?,
Cc1cc(Cl)ccc1OCCn1cncn1,-2%,14%,-7%,22%,-4%,-8%,/,/,/,/,/,
O=C1CCc2cc(NS(=O)(=O)c3ccccc3)cc3c2N1CC3,-19%,28%,1%,/,7%,/,/,/,/,/,3%,ELG1 FLuc counter=26%;FLuc biochem=1%
COc1ccc2c(C)c(CCC(=O)NC3CCS(=O)(=O)C3)c(=O)oc2c1 (stereo not drawn),/,/,0%,/,/,/,/,/,/,/,/,
COc1cc(COC(=O)c2ccc(S(=O)(=O)N3CCOCC3)cc2)ccc1OC(F)F,/,/,-1%,/,/,/,/,/,/,/,/,
CCc1nnc(NC(=O)c2cc(-c3ccccc3OC)on2)s1,/,/,-21%,/,/,/,/,/,/,/,/,
Cc1cc(C)c(C#N)c(SCC(=O)Nc2cc(C)on2)n1,-8%,?,10%,/,-7%,/,/,/,/,/,-4%,
Cc1ccc(-c2onc3ccc(C(=O)/C=C/N(C)C)cc23)cc1,?,-26%,?,15%,?,10%,/,/,/,/,/,
Cc1sc2ncnc(NC3CCN(Cc4ccccc4)CC3)c2c1C,3.7µM*,2.1µM*,4%,?,2.6µM*,16µM*,?,1.3µM*,-4%,1.6µM*,?,
Cc1ccc(Cn2ncc3c(N4CCN(CCc5ccccc5)CC4)ncnc32)cc1,?,3.7µM*,24%,2%,?,-2%,?,3.5µM*,-3%,4µM*,?,
Cc1cc(C(=O)OC(C)C(=O)Nc2cccc(Cl)c2)on1 (stereo not drawn),-24%,12%,-4%,/,-3%,/,/,/,/,/,/,
COC(=O)c1ccc(Cn2c(C)c(C(=O)NCc3ccc([N+](=O)[O-])cc3)sc2=O)o1,?,/,-2%,/,?,/,/,/,/,/,/,
Cc1ccccc1OCc1nc2ccccc2c(=O)n1/N=C/c1cn[nH]c1-c1ccccc1,21µM*,4.6µM*,6%,20%,?,-3%,7.1µM*,14µM*,?,?,?,ELG1 FLuc counter=-7%;FLuc biochem=-18%
CCN(CC)C(=O)c1sc(NC(=O)c2cccnc2)c(C(=O)OC)c1C,-26%,2.6µM*,7%,-6%,0%,2%,3.1µM*,-10%,?,9%,?,
CCOc1cc(/C=N\Nc2nc(Nc3ccccc3)nc(N3CCOCC3)n2)ccc1OC(=O)c1ccco1,8.2µM*,2.3µM*,-23%,-29%[10 µM],18µM*,-7%,1.6µM*,?,?,?,?,
Cc1cccc2cc(CN(CCN3CCOCC3)C(=O)Nc3ccccc3F)c(=O)[nH]c12,?,3.3µM*,-21%,8%,-2%,-6%,4µM*,30%,?,4%,-12%,
Cc1cc(C(=O)COC(=O)C2=COCCO2)c(C)n1-c1ccccc1,?,?,-4%,/,?,/,/,/,/,/,?,ELG1 FLuc counter=11µM*;FLuc biochem=0.092µM*
O=C(NNC(=O)c1ccc2ccccc2n1)c1ccc(O)cc1,?,16%,6%,/,?,/,/,/,/,/,/,
CN(C)c1ccc(NC(=S)NCC2CCCO2)cc1 (stereo not drawn),-18%,?,-14%,?,1%,-14%,/,/,/,/,/,
O=C1CCN(Cc2ccccc2)C=C1c1ccc2ccccc2c1,-17%,?,-6%,/,-30%,/,/,/,/,/,-2%,
O=C1CCc2cc(NS(=O)(=O)c3ccccc3)cc3c2N1CCC3,?,?,?,/,?,/,/,/,/,/,6%,ELG1 FLuc counter=14%;FLuc biochem=0%
CCOC(=O)c1ccc2ncc(C(=O)OCC)c(NCCCOC(=O)c3ccccc3)c2c1,/,/,-47%,/,/,/,/,/,/,/,/,
Cc1ccc(C)n1-c1nnc(N2CCCC(C(=O)NCc3cccc(F)c3)C2)s1 (stereo not drawn),-17%,/,-12%,/,?,/,/,/,/,/,/,
O=C(CSc1ncnc2sccc12)N1CCCCC1,-8%,?,0%,/,2%,/,/,/,/,/,-5%,
